Assay results as given in PubChem BioAssay (NCI).
This is part of a sample that, as a whole, favours compounds with a hit. Of some 79,000 tested, about 15% had one in any assay. A number with no mark means an inactive call. The source made the active and inactive calls. Cut-off read from the data, not from the text of the source: active = growth inhibition above about 70%; inactive = the rest.

Experiment: NCI Yeast Anticancer Drug Screen. Data for the bub3 strain (AID 167)
Conditions: S. cerevisiae bub3 mutant strain, at 50.0 µM, hits give high values
In short: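 Steps: expose the mutant yeast strain to compound; grow alongside vehicle-treated cultures; measure growth; express inhibition against the vehicle cultures.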

SMILES | growth inhibition
N#CC(C(=O)/C(=N\Nc1nc(=S)[nH]n1N)C(C#N)c1ccc(Cl)cc1)c1ccc(Cl)cc1 (stereo not given) | -4.4%
CCOC(=O)C(CC)C1=CCCCC1 (stereo not given) | -11.2%
CCn1c(SCC(=O)N/N=C/c2ccccc2)nc2ccccc2c1=O | -1.3%
Cc1cc2c(cc1N)C(C)(C)CCC2(C)C | -11.8%
CS(=O)(=O)Nc1nc2ccccc2c(=O)o1 | 3.75%
Cc1csc(=NCc2cccnc2)n1C | 19.8%
C/C(=N\NC(=S)N1CCCCCC1)c1nccs1 | -6.9%
CC(=O)OCC1OC(n2cnc3c(N)ncnc32)C(O)C1O (stereo not given) | 4.5%
C/C(=C1\SC(=S)N(C2OC(CO)C(O)C(O)C2O)C1=O)c1ccco1 (stereo not given) | -3.3%
Clc1ccc(Nc2ncnc3oc(-c4ccccc4)c(-c4ccccc4)c23)cc1 | -4.1%
N#C/C(=N\NC(=O)c1cccc(C(=O)N/N=C(\C#N)c2ccccc2Cl)n1)c1ccccc1Cl | -1.85%
CC[C@@]12CCC(=S)N(CCSc3ccccc3)[C@@H]1c1c(n(S(=O)(=O)c3ccc(OC)cc3)c3ccccc13)CC2 | 0.7%
CN(C)C1=Nc2ccccc2C(=S)N2CSCC12 (stereo not given) | -63.8%
c1ccc(N=C(c2ccccc2)c2ccccc2)cc1 | -7.65%
CCC1(C)N=C(N)Nc2nc3cc(C)c(C)cc3n21 (stereo not given) | 19.9%
Nc1ccc(S(=O)(=O)Nc2ccccn2)cc1 | -20.2%
Nc1ncnc2c1ncn2-c1ccc(N(CCO)CCO)cc1 | -9.45%
CCN(CC)CCOc1cccc(O)c1 | -8.3%
CSc1ccc([C@@H](O)[C@H](CO)NC(=O)C(Cl)Cl)cc1 | 74.1% (active)
c1ccc(COC(c2ccccc2)(c2ccccc2)c2ccccc2)cc1 | -0.85%

SMILES | growth inhibition
c1ccc(-c2nc(-c3ccccc3)c(-c3ccccc3)[nH]2)cc1 | 5.05%
CCC1=C/C(=N/O)C(C)=CC1(C)C(Cl)(Cl)Cl (stereo not given) | 17.9%
COc1ccc(OC)c(Cc2ccc(NC(C)=O)cc2)c1 | -0.75%
CC(=O)Nc1c(Nc2ccc3c(=O)[nH]ccc3c2C)cc[nH]c1=O | 10.4%
NCCCc1ccc2c(c1)OCO2 | 30.4%
O=CN(Cc1cnccn1)Cc1cnccn1 | 7%
CN(C)CCCNc1ccc2nnn3c4ccc([N+](=O)[O-])cc4c(=O)c1c23 | 65.7%
Clc1ccc2c(c1)[nH]c1c2nc2sccn21 | -12.9%
O=[N+]([O-])c1ccc(-c2noc(-c3ccccc3)c2C2=NCCN2)cc1 | 7.8%
CCOC(=O)C(Cc1ccc([N+](=O)[O-])cc1)(Cc1ccc([N+](=O)[O-])cc1)C(=O)OCC | -25.6%
O=C(O)c1cccc2cnccc12 | -13.3%
Nc1c2ccccc2nc2c(C(=O)Nc3ccc(S(N)(=O)=O)cc3)cccc12 | -2.45%
COc1ccc2oc(=O)[nH]c2c1 | -6.9%
CCCC(C)NC(=O)c1ccc(OCC)cc1 (stereo not given) | -12.3%
CC(=O)CC(=O)C1CCC(C(=O)CC(C)=O)CC1 (stereo not given) | -0.7%
Cc1nsc2[nH]c(=O)n(Nc3ccc(O)cc3)c(=O)c12 | 5%
CC1(C)C(=O)c2cc3ccc4ccccc4c3cc2C(C)(C)C1(C)C | 2.75%
COC(=O)c1cc2c(cc1CC(Cc1ccc3c(c1)CCCC3)C(=O)OC)CCCC2 (stereo not given) | -2.25%
O=C(O[C@H]1[C@@H]2C=CO[C@@H](OC3OC(CO)C(O)C(O)C3O)[C@@H]2[C@@]2(CO)O[C@@H]12)c1ccc(O)c(O)c1 (stereo not given in full) | -8.35%
O=P(O)(O)c1ccc(-c2ccc(P(=O)(O)O)cc2)cc1 | 2.3%

Experiment: NCI Yeast Anticancer Drug Screen. Data for the mlh1 rad18 strain (AID 175)
Conditions: S. cerevisiae mlh1 rad18 strain growth inhibition; at 50.0 µM; hits give high values
In short: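 A repair-deficient yeast strain is exposed to test compound, and growth is scored relative to vehicle-treated controls.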

SMILES | growth inhibition
N#CC(C(=O)/C(=N\Nc1nc(=S)[nH]n1N)C(C#N)c1ccc(Cl)cc1)c1ccc(Cl)cc1 (stereo not given) | -4.95%
CCOC(=O)C(CC)C1=CCCCC1 (stereo not given) | -8.55%
CCn1c(SCC(=O)N/N=C/c2ccccc2)nc2ccccc2c1=O | -33.7%
Cc1cc2c(cc1N)C(C)(C)CCC2(C)C | -18.1%
CS(=O)(=O)Nc1nc2ccccc2c(=O)o1 | 4.85%
Cc1csc(=NCc2cccnc2)n1C | 15.8%
C/C(=N\NC(=S)N1CCCCCC1)c1nccs1 | 2.15%
CC(=O)OCC1OC(n2cnc3c(N)ncnc32)C(O)C1O (stereo not given) | -11.2%
C/C(=C1\SC(=S)N(C2OC(CO)C(O)C(O)C2O)C1=O)c1ccco1 (stereo not given) | -32.9%
Clc1ccc(Nc2ncnc3oc(-c4ccccc4)c(-c4ccccc4)c23)cc1 | 4.65%
N#C/C(=N\NC(=O)c1cccc(C(=O)N/N=C(\C#N)c2ccccc2Cl)n1)c1ccccc1Cl | 4.2%
CC[C@@]12CCC(=S)N(CCSc3ccccc3)[C@@H]1c1c(n(S(=O)(=O)c3ccc(OC)cc3)c3ccccc13)CC2 | -5.3%
CN(C)C1=Nc2ccccc2C(=S)N2CSCC12 (stereo not given) | -20.3%
c1ccc(N=C(c2ccccc2)c2ccccc2)cc1 | 26.3%
CCC1(C)N=C(N)Nc2nc3cc(C)c(C)cc3n21 (stereo not given) | 21.4%
Nc1ccc(S(=O)(=O)Nc2ccccn2)cc1 | -17.4%
Nc1ncnc2c1ncn2-c1ccc(N(CCO)CCO)cc1 | 8.35%
CCN(CC)CCOc1cccc(O)c1 | -2.9%
CSc1ccc([C@@H](O)[C@H](CO)NC(=O)C(Cl)Cl)cc1 | 47.6%
c1ccc(COC(c2ccccc2)(c2ccccc2)c2ccccc2)cc1 | 27.9%

SMILES | growth inhibition
c1ccc(-c2nc(-c3ccccc3)c(-c3ccccc3)[nH]2)cc1 | -36.2%
CCC1=C/C(=N/O)C(C)=CC1(C)C(Cl)(Cl)Cl (stereo not given) | 48.5%
COc1ccc(OC)c(Cc2ccc(NC(C)=O)cc2)c1 | -2.65%
CC(=O)Nc1c(Nc2ccc3c(=O)[nH]ccc3c2C)cc[nH]c1=O | 27.5%
NCCCc1ccc2c(c1)OCO2 | 50.5%
O=CN(Cc1cnccn1)Cc1cnccn1 | -14.2%
CN(C)CCCNc1ccc2nnn3c4ccc([N+](=O)[O-])cc4c(=O)c1c23 | 80% (active)
Clc1ccc2c(c1)[nH]c1c2nc2sccn21 | -10.1%
O=[N+]([O-])c1ccc(-c2noc(-c3ccccc3)c2C2=NCCN2)cc1 | 7.6%
CCOC(=O)C(Cc1ccc([N+](=O)[O-])cc1)(Cc1ccc([N+](=O)[O-])cc1)C(=O)OCC | -17.2%
O=C(O)c1cccc2cnccc12 | -8.7%
Nc1c2ccccc2nc2c(C(=O)Nc3ccc(S(N)(=O)=O)cc3)cccc12 | 1.05%
COc1ccc2oc(=O)[nH]c2c1 | -4.5%
CCCC(C)NC(=O)c1ccc(OCC)cc1 (stereo not given) | -3.85%
CC(=O)CC(=O)C1CCC(C(=O)CC(C)=O)CC1 (stereo not given) | -13.2%
Cc1nsc2[nH]c(=O)n(Nc3ccc(O)cc3)c(=O)c12 | -4.9%
CC1(C)C(=O)c2cc3ccc4ccccc4c3cc2C(C)(C)C1(C)C | -7%
COC(=O)c1cc2c(cc1CC(Cc1ccc3c(c1)CCCC3)C(=O)OC)CCCC2 (stereo not given) | -5.15%
O=C(O[C@H]1[C@@H]2C=CO[C@@H](OC3OC(CO)C(O)C(O)C3O)[C@@H]2[C@@]2(CO)O[C@@H]12)c1ccc(O)c(O)c1 (stereo not given in full) | 0.4%
O=P(O)(O)c1ccc(-c2ccc(P(=O)(O)O)cc2)cc1 | -1.75%
